Data taken from PubChem BioAssay AID1631 (National Center for Advancing Translational Sciences (NCATS), 2009).
The whole screen tested about 260,000 compounds, of which about 890 (0.34%) were called active. Inconclusive results (about 1%) are left out. Calls follow the shape of the dose curve; as a rule, active = well fitted activation curve with a large enough effect; inconclusive = small, poorly fitted or top-dose-only effect; inactive = no such curve, though single readings can be large or run the other way. Many of the other results were omitted from the sample, so actives are more common in it than they were.

Target: Pyruvate kinase PKM (Homo sapiens) (UniProt P14618)
Assay: qHTS Assay for Activators of Human Muscle isoform 2 Pyruvate Kinase; also: nearly all actives have a fitted effect of over 55% in size
Conditions: purified PKM2, Kinase-Glo ATP luminescence; Potency: activation; series mostly up to 57.5 µM; activation: at the top concentration
Procedure, shortened: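 ATP formation by purified human PK-M2, quantified via coupled luciferase luminescence after 1 h at room temperature with 0.1 mM ADP and 0.5 mM PEP final.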
% is scaled to controls: 0 for no effect and ±100 for the full control effect; potency is read from the fitted curve at half-maximal effect.

Chain of Pyruvate kinase PKM (Homo sapiens) (P14618 whole entry, looked up, canonical isoform): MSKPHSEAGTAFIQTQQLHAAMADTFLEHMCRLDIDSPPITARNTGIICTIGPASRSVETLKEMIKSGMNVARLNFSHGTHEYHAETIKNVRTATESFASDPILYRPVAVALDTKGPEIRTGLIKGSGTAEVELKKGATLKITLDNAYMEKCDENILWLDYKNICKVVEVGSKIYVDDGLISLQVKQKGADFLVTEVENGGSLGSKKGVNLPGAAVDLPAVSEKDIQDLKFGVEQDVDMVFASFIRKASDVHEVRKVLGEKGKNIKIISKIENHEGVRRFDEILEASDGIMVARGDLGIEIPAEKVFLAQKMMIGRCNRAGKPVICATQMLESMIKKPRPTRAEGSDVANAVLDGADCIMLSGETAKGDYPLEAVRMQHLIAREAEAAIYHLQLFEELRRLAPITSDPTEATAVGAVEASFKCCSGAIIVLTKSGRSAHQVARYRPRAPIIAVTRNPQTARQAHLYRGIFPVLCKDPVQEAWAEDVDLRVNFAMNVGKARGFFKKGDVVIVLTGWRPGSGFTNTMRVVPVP

| Structure (SMILES) | activation | Potency |
| --- | --- | --- |
| Cc1ccc(NC(=O)CSc2cccc3cccnc23)c(C)c1 | -0.598% (inactive) |  |
| CC(=O)N1c2ccc(S(=O)(=O)N3CCCC(C(=O)Nc4cccc(F)c4)C3)cc2CC1C (stereo not given) | 1.41% (inactive) |  |
| COC(=O)c1ccccc1NC(=O)C1CCN(C(=O)N2CCOc3ccccc32)CC1 | -2.9% (inactive) |  |
| COC(=O)c1[nH]c2ccccc2c1NC(=O)CN1CCCc2ccccc21 |  | 28.2 µM (active) |
| O=C(N/N=C/c1cccc(OCc2ccccc2)c1)c1ccc(Br)o1 | 0.996% (inactive) |  |
| O=C(Nc1nc2ccc([N+](=O)[O-])cc2s1)c1ccc(S(=O)(=O)N2CCCc3ccccc32)cc1 | 1.34% (inactive) |  |
| COc1ccc(C2=NN(C(C)=O)C(c3ccccc3)C2)cc1 (stereo not given) | 14.6% (inactive) |  |
| COc1ccc(Nc2ncnc3ccc(Br)cc23)c(OC)c1 | 0.748% (inactive) |  |
| CC[C@]1(c2ccccc2OC)C(=O)N(C(=O)OC)N1C(=O)OC | 3.59% (inactive) |  |
| O=c1cc(Cn2nnc(-c3ccc(Cl)cc3)n2)nc2sccn12 |  | 14.1 µM (active) |
| O=C(Nc1ccc(S(=O)(=O)Nc2ccccn2)cc1)c1ccccc1 | 3.96% (inactive) |  |
| CCS(=O)(=O)Nc1ccc(C2=NN(C(C)=O)C(c3cccs3)C2)cc1 (stereo not given) |  | 4.47 µM (active) |
| O=C(CNc1cccc(S(=O)(=O)N2CCCCC2)c1)Nc1ccccc1F | -1.95% (inactive) |  |
| CCn1c(SCc2ccccc2)nc2c(c1=O)SCC2 | 6.86% (inactive) |  |
| CN(C(=O)CC1C(=O)NCCN1Cc1ccc(F)cc1Cl)C1CCCCC1 (stereo not given) | 5.71% (inactive) |  |
| O=C(NCC1CCCO1)c1cc2c([nH]c3ccccc32)c(-c2ccc(F)cc2)n1 (stereo not given) | 1.73% (inactive) |  |
| O=C(Cc1ccc(Cl)cc1)NC(=S)Nc1ccccc1O | 0.277% (inactive) |  |
| O=c1c2ccccc2nc(CSc2nnnn2-c2ccccc2)n1-c1ccccc1 | 1.59% (inactive) |  |
| CCC(=O)Nc1nc(C)c(C(=O)Nc2cccc(Cl)c2)s1 | 1.43% (inactive) |  |
| COc1ccc(Cl)cc1NC(=O)c1cccc(N2C(=O)C3CC=CCC3C2=O)c1 (stereo not given) | 1.39% (inactive) |  |
| O=C(NCc1cccs1)C1CCN(S(=O)(=O)c2ccc3c(c2)OCCO3)CC1 |  | 3.98 µM (active) |
| CN1CCCN(S(=O)(=O)c2ccc3c(c2)OCCO3)CC1 |  | 3.55 µM (active) |
| COc1ccc(NC(=O)CSc2nc3ccccc3c(=O)n2C)cc1 | 1.41% (inactive) |  |
| O=C(Nc1ccc(C(=O)N2CCCCC2)cc1)c1cccc([N+](=O)[O-])c1 | -5.33% (inactive) |  |
| O=S(=O)(c1ccc2c(c1)OCCO2)N1CCc2ccccc21 | 9.4% (inactive) |  |
| C=C(C)Cn1c(SCC(=O)NCc2ccco2)nc2sc3c(c2c1=O)CCC3 | 13.2% (inactive) |  |
| COc1ccc(C2CC(c3ccccc3)=NN2C(=O)c2ccc(Cl)c([N+](=O)[O-])c2)cc1 (stereo not given) | -2.93% (inactive) |  |
| COc1ccc(-c2nn(-c3ccccc3)cc2/C=C2/SC(=S)N(CCCC(=O)O)C2=O)c(C)c1 | -3.19% [at 11.5 µM, 0% is enzyme alone, no compound] (inactive) |  |
| CC1CCCCC1NC(=O)CCS(=O)(=O)c1ccc2c(c1)NC(=O)CO2 (stereo not given) | 0.549% [at 0.46 µM, 0% is enzyme alone, no compound] (inactive) |  |
| CCOC(=O)C1(Cc2ccccc2C)CCCN(C(=O)c2ccc(COC)o2)C1 (stereo not given) | 1.56% (inactive) |  |
